In the library only some 2.8% were active in any assay of this set; here they are far more common.
PI5P4Ka inh = blocks human PI5P4K alpha kinase activity | AID 652105 | PI5P4Kalpha enzyme, ADP-Glo luminescence, 60 min; hits give low values | hit rate 1.2% among 330,000 | P48426 | max response, %; active means max response of -50% or lower; inconclusive means between -30% and -50%; inactive means -30% or higher; further: value at the top dose of about 77 µM; on the % scale 0 is the no-effect control and ±100 the full control effect
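Compounds were pin-transferred onto PI5P4Kalpha and substrate in HEPES pH 7.4 buffer with EGTA, CHAPS and 5% DMSO. ATP (5 microM final) started the reaction, which ran 60 minutes at room temperature before ADP-Glo detection.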
POLI inh = DNA polymerase iota (human) inhibition; Q9UNA4; Pol iota fluorescent replication assay, 10 min; Potency, µM (titrated, usually from 115 µM), for inactives: top-dose activity, negative = inhibition, actives largely listed as inhibitors; hit rate 1% among 390,000; further: potency means the concentration at half of the fitted maximal effect
Target sequence (Q9UNA4 whole entry, looked up): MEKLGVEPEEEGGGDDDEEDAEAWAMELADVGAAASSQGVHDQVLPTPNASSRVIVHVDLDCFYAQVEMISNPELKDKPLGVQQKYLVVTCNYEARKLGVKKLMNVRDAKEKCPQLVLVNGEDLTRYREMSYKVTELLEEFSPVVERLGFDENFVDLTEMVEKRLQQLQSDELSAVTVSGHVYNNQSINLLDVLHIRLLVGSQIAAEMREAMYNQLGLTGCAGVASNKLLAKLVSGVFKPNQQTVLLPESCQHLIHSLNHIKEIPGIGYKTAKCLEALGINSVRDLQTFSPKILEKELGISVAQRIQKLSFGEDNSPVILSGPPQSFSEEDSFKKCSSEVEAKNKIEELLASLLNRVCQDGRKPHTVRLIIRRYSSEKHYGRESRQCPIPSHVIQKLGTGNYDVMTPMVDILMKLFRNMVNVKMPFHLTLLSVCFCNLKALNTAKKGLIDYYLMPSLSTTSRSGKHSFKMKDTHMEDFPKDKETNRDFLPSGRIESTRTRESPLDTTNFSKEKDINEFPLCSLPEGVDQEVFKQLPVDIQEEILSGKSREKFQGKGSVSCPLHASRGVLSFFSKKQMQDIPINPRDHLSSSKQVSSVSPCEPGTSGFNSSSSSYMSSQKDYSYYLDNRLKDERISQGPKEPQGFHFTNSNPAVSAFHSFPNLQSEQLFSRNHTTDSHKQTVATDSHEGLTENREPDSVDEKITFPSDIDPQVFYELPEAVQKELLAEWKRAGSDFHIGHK
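Fluorescent replication assay read twice, at 0 min and 10 min after adding 50 nM (final) substrate. Enzyme (10 nM) and compounds were first incubated 15 min at room temperature; enzyme-free buffer wells were negative controls.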
Pol kappa inh-1 = DNA polymerase kappa (human) inhibition; purified Pol kappa, fluorescent DNA synthesis assay, 10 min; Potency, µM (titrated, usually from 107 µM), without a hit: at the highest dose activity, negative = inhibition, most hits filed as inhibitors; Q9UBT6; hit rate 0.53% among 400,000; further: potency means the concentration at half of the fitted maximal effect; on the % scale 0 is the no-effect control and ±100 the full control effect
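First, compounds were pin-transferred onto 10 nM Pol kappa. After 15 min at room temperature, substrate was added to 50 nM final. Fluorescence was then measured kinetically at 0 and 10 min.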
WRN helicase inh = WRN helicase (human) inhibition; Q14191; WRN helicase unwinding, fluorescent forked duplex, kinetic; Potency, µM (top dose mostly 114 µM), for inactives: at the top dose activity change, negative = inhibition, usual class: inhibitors; hit rate 0.46% among 360,000; AID 651768; further: potency means the concentration at half of the fitted maximal effect; on the % scale 0 is the no-effect control and ±100 the full control effect; nearly all actives have a fitted effect of over 55% in size
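Fluorescence dequenching readout, ex 525 nm/em 598 nm, kinetic mode: forked duplex DNA (100 nM final) with adjacent fluorophore and quencher unwound by WRN (20 nM final) with 2 mM ATP. Compound preincubation 15 min, room temperature.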
Pol eta inh-1 = DNA polymerase eta (human) inhibition | Q9Y253 | hit rate 1.2% among 390,000 | AID 588591 | recombinant Pol eta, fluorescent DNA replication assay | Potency, µM (highest dose often 114 µM), for the others: at the highest dose activity change, negative = inhibition, most hits filed as inhibitors; further: potency means the concentration at half of the fitted maximal effect; on the % scale 0 is the no-effect control and ±100 the full control effect
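Pol eta at 10 nM preincubated with compounds 15 min at room temperature; reaction started with fluorescent substrate (50 nM final) and read kinetically at 0 and 10 min.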
POLB inh = blocks human DNA polymerase beta activity; P06746; Pol beta primer extension/strand displacement, fluorescence kinetic; Potency, µM (highest dose often 114 µM), for the others: top-dose activity change, negative = inhibition, most hits filed as inhibitors; hit rate 1.3% among 340,000; AID 485314; further: potency means the concentration at half of the fitted maximal effect; on the % scale 0 is the no-effect control and ±100 the full control effect
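Reaction started by 50 nM substrate onto compound-treated Pol beta (10 nM, 15 min preincubation, room temperature); plates read at 0 min and 10 min. Normalized concentration-effect data fitted by four-parameter Hill equation.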
PGK validate = blocks T. brucei phosphoglycerate kinase; shares compounds with Pol kappa inh-1; TbPGK coupled GAPDH assay, Kinase-Glo luminescence; Potency, µM (top dose mostly 57.5 µM), without a hit: at the highest dose activity change, negative = inhibition, usual class: inhibitors; hit rate 79% among 500; AID 686980; further: potency means the concentration at half of the fitted maximal effect; on the % scale 0 is the no-effect control and ±100 the full control effect; nearly all actives have a fitted effect of over 65% in size
Pol iota confirm = Inhibitors of human DNA polymerase iota, confirmation; hit rate 77% among 1,500; Pol iota primer extension, TAMRA/BHQ fluorescence; Potency, µM, actives largely listed as inhibitors; shares compounds with Pol kappa inh-1; further: potency means the concentration at half of the fitted maximal effect
Pol kappa inh-2 = Pol kappa (human) inhibition, cherry-pick confirmation; hit rate 76% among 920; Potency, µM, actives largely listed as inhibitors; AID 720501; purified Pol-kappa, fluorescent strand-displacement substrate; shares compounds with Pol eta inh-1; further: potency means the concentration at half of the fitted maximal effect
Pol eta inh-2 = confirmation of human DNA polymerase eta inhibitors; shares compounds with Pol eta inh-1; Potency, µM, hits mostly inhibitors; hit rate 64% among 2,600; Pol eta primer extension, TAMRA/BHQ fluorescence, 10 min; AID 720502; further: potency means the concentration at half of the fitted maximal effect
* marks the source's active call; other numbers are inactive results; [ ] = remark or other dose. Unless noted, the call rests on the fitted dose curve; in most records, active means well fitted curve in the direction sought with a large enough effect; inconclusive means small, poorly fitted or top-dose-only effect, or another doubt; inactive means no such curve, though single readings can be large; an effect the other way counts as inactive or inconclusive.

Results for COc1ccc(CCNC(=O)Cn2nc(C)c3c(C)n(-c4ccc(C)cc4)nc3c2=O)c(OC)c1 ?
POLI inh: inconclusive; Pol kappa inh-1: -23%; Pol eta inh-1: inconclusive; POLB inh: 35µM*; Pol iota confirm: 67*; Pol kappa inh-2: 27*; Pol eta inh-2: 85*

How did N#C/C(=C(/O)CN1CCCCC1)c1nc(-c2ccc(Cl)cc2)cs1 do in these assays?
POLI inh: 16%; Pol kappa inh-1: -7%; WRN helicase inh: -7%[57.1 µM]; Pol eta inh-1: 7%; POLB inh: 0%

Results for COc1ccc(N(Cc2cccs2)C(=O)COc2ccc(C(C)C)cc2)cc1 ?
POLI inh: 13%; Pol kappa inh-1: 0%; Pol eta inh-1: -19%; POLB inh: inconclusive

How did Cn1c(N)c(C(=O)COC(=O)c2cc(-c3ccco3)nc3ccccc23)c(=O)n(C)c1=O do in these assays?
PI5P4Ka inh: -77*; POLI inh: 7.1µM*; Pol kappa inh-1: inconclusive; WRN helicase inh: 28µM*; Pol eta inh-1: 7.9µM*; POLB inh: 16µM*; Pol iota confirm: 24*; Pol eta inh-2: 19*

What do the screens show for `COc1cc(N)c(C(=O)c2nccc3cc(OC)c(OC)cc23)cc1OC`?
PI5P4Ka inh: 3; POLI inh: 234%; Pol kappa inh-1: 3%; WRN helicase inh: -31%; Pol eta inh-1: 11%; POLB inh: 44%

How did CCC(C(=O)Nc1c(C)cccc1C)n1c(-c2ccc(=O)[nH]c2)nc2ccccc21 (stereo not drawn) do in these assays?
PI5P4Ka inh: 5; WRN helicase inh: -3%

What do the screens show for `CCc1ccc(S(=O)(=O)Nc2c(C)nc3nc[nH]n3c2=O)cc1`?
PI5P4Ka inh: -2; POLI inh: -13%; Pol kappa inh-1: -11%; WRN helicase inh: -2%; Pol eta inh-1: 3%; POLB inh: 30%

What do the screens show for `Cc1ccc(S(=O)(=O)OCC(=O)Nc2ccc(C(=O)O)c(O)c2)cc1`?
PI5P4Ka inh: -22; POLI inh: 20µM*; Pol kappa inh-1: 25µM*; WRN helicase inh: inconclusive; Pol eta inh-1: 3.2µM*; Pol iota confirm: 19*; Pol kappa inh-2: 3.4*; Pol eta inh-2: 19*

Results for CCc1ccc(NS(=O)(=O)c2ccc3[nH]cc(C(=O)N4CCCCC4)c(=O)c3c2)cc1 ?
PI5P4Ka inh: 2; POLI inh: inconclusive; Pol kappa inh-1: -42%; WRN helicase inh: 2%[11.6 µM]; Pol eta inh-1: inconclusive; POLB inh: inconclusive; Pol eta inh-2: inconclusive

Results for CN(C)c1ccc(C2CC(c3c(O)n(C4CCCCC4)c(=O)[nH]c3=O)=Nc3ccccc3S2)cc1 (stereo not drawn) ?
POLI inh: 27%; Pol kappa inh-1: -2%; POLB inh: 11%

How did CCOC(=O)c1ccc2c(c1)N(CC(=O)N(C)c1ccccc1)C(=O)c1ccccc1S2 do in these assays?
POLI inh: 23%; Pol kappa inh-1: -10%[60.1 µM]; Pol eta inh-1: -10%; POLB inh: -17%

What do the screens show for `Cc1ccc(CCNC(=O)CCCn2c(=O)c3cccn3c3ccc(F)cc32)cc1`?
POLI inh: 10%; Pol kappa inh-1: -7%; Pol eta inh-1: -10%; POLB inh: 25%

What do the screens show for `O=C(Cc1csc(N2CCOCC2)n1)N/N=C/c1ccc(O)c(O)c1O`?
PI5P4Ka inh: -60*; POLI inh: inconclusive; Pol kappa inh-1: inconclusive; WRN helicase inh: 22µM*; Pol eta inh-1: inconclusive; POLB inh: inconclusive; Pol iota confirm: 15*; Pol eta inh-2: 43*

Results for C/C(N)=C(/C#N)C(=O)CSc1nnc(Nc2cccc(C)c2C)s1 ?
PI5P4Ka inh: -24; POLI inh: inconclusive; Pol kappa inh-1: -32%; WRN helicase inh: -5%[11.6 µM]; Pol eta inh-1: -4%; POLB inh: -40%

What do the screens show for `Cc1ccc(-c2nc3ccccc3n2C)o1`?
POLI inh: 27%; Pol kappa inh-1: -12%; WRN helicase inh: 0%; Pol eta inh-1: 0%; POLB inh: -2%; PGK validate: inconclusive

Results for O=C(NCc1ccco1)c1cccc2c1C(=O)c1ccc(/C=C/c3ccccc3)cc1S2(=O)=O ?
PI5P4Ka inh: -72*; POLI inh: 25µM*; Pol kappa inh-1: inconclusive; WRN helicase inh: -14%[11.6 µM]; Pol eta inh-1: 14µM*; Pol iota confirm: 42*; Pol kappa inh-2: 19*; Pol eta inh-2: 38*

What do the screens show for `O=C(/C=C/c1ccco1)N1CCN(S(=O)(=O)c2ccccc2)CC1`?
PI5P4Ka inh: inconclusive; POLI inh: 50µM*; Pol kappa inh-1: inconclusive; WRN helicase inh: -32%; Pol eta inh-1: 18µM*; PGK validate: 9.2µM*; Pol kappa inh-2: inconclusive; Pol eta inh-2: inconclusive

Results for CCC[N+](C)(C)c1ccc(/C=C/c2ccncc2)cc1 ?
POLI inh: inconclusive; Pol kappa inh-1: -27%

What do the screens show for `COc1ccc(Cc2nc3ccc(C(=O)NCCc4ccc(Cl)cc4)cc3o2)cc1`?
POLI inh: 10%; Pol kappa inh-1: -1%[60.1 µM]; Pol eta inh-1: -2%; POLB inh: 2%

What do the screens show for `COc1ccc(Cc2nc3ccccc3n2CC(=O)N/N=C/c2ccc(C)cc2O)cc1OC`?
PI5P4Ka inh: -11; POLI inh: 20µM*; Pol kappa inh-1: inconclusive; WRN helicase inh: -20%[11.6 µM]; Pol eta inh-1: inconclusive; POLB inh: 7.9µM*; Pol iota confirm: 9.5*; Pol kappa inh-2: 30*; Pol eta inh-2: 67*

What do the screens show for `COc1cccc(NC(=O)C2(C)CCN2C(=O)Cc2ccc(C(C)C)cc2)c1` (stereo not drawn)?
PI5P4Ka inh: 11; WRN helicase inh: -10%
